Nrf2 ARE act: qHTS of Nrf2 Activators. AREc32 ARE-luciferase reporter (MCF7-derived line), luminescence, 24 h. Potency, µM (top dose mostly 46.1 µM), for the others: at the top dose activation, hits mostly activators. 410,000 tested, 0.31% active; further: potency means the concentration at half of the fitted maximal effect; % of control where 0% means no effect; nearly all actives have a fitted effect of over 65% in size
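Nrf2 activation is followed as ARE-luciferase induction in the AREc32 line after one day of compound treatment; luminescence is read with Steady-Glo.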
Nrf2 block: Nrf2 qHTS screen for inhibitors. 360,000 tested, 2.1% active. AID 504444, 2011. Potency, µM (top dose mostly 46 µM), for the others: top-dose activity change, negative = inhibition, hits mostly inhibitors. A549 ARE-Fluc reporter, luciferase luminescence, 18-24 h; further: potency means the concentration at half of the fitted maximal effect; on the % scale 0 is the no-effect control and ±100 the full control effect; nearly all actives have a fitted effect of over 60% in size
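Cells were seeded and rested 2 h, then exposed to compounds for 18-24 h. CellTiter-Fluor was read first as a viability measure. BugLite was added 15 min before the final luminescent read of ARE-luciferase activity in A549 cells.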
A549 viability: Nrf2 qHTS screen for inhibitors: counterscreen for cytotoxicity. A549 ARE-Fluc cells, CellTiter-Fluor viability, 18-24 h. Potency, µM (top dose mostly 46 µM), inactives show at the highest dose activity change, negative = cytotoxicity, actives largely listed as inhibitors. 390,000 tested, 0.16% active; further: potency means the concentration at half of the fitted maximal effect; on the % scale 0 is the no-effect control and ±100 the full control effect
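A549 ARE-Fluc cells in 5% FBS OPTI-MEM, 5000 cells/well, rested 2 h then exposed to compounds in concentration-response for 18-24 h at 37 °C. Viability by CellTiter-Fluor fluorescence (Ex 405/Em 525) after 30 min; luciferase luminescence (BugLite, 15 min, RT) read afterwards.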
miR-21 reporter: qHTS Assay for Modulators of miRNAs and/orActivators of miR-21 | HeLa miR-21 FLuc reporter, luciferase, 48 h | Potency, µM (highest dose often 38.3 µM), for the others: top-dose activity change, positive = activation, most hits filed as activators | 340,000 tested, under 10 active | AID 2288, 2010;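 further: % of control where 0% means no effect; miR-21 action dims this reporter so a rising signal means less miR-21 action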
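HeLa cells endogenously expressing miR-21, stably carrying CMV-driven firefly luciferase with a downstream miR-21 binding site, 2000 cells/well. Titrations up to approximately 40 uM, 48 hours; luciferase luminescence read.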
B2AR arrestin: qHTS assay of beta-arrestin-biased ligands of beta2-adrenergic receptor | Beta-2 adrenergic receptor (Homo sapiens), P07550 | beta-arrestin recruitment to beta2AR, cell-based reporter | Potency, µM (top dose mostly 46.1 µM), without a hit: at the highest dose activation, most hits filed as activators | 330,000 tested, 0.02% active | AID 492947, 2010;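 further: potency means the concentration at half of the fitted maximal effect; 0% = DMSO controls and full agonism = EC100 isoproterenol or metaproterenol; nearly all actives have a fitted effect of over 65% in size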
Target sequence (P07550 whole entry, looked up): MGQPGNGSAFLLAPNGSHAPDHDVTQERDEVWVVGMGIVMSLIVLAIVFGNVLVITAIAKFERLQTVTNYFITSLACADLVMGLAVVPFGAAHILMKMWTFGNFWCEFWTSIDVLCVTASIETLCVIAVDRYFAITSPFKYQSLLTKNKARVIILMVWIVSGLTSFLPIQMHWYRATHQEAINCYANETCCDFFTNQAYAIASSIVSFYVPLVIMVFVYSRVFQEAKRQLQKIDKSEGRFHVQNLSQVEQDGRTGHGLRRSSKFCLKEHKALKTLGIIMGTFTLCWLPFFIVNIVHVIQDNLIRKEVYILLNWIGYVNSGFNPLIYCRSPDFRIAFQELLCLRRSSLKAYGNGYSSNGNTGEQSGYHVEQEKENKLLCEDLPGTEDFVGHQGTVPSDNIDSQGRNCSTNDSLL
Active calls of the source: *; ? = inconclusive; . = no result given; [ ] = another dose, or the depositor's remark. An excerpt weighted towards active compounds, which were near 2.2% of everything screened. The call rests on the fitted dose curve; in most records, active means well fitted curve in the direction sought with a large enough effect; inconclusive means small, poorly fitted or top-dose-only effect, or another doubt; inactive means no such curve, though single readings can be large; an effect the other way counts as inactive or inconclusive.

SMILES	Nrf2 ARE act	Nrf2 block	A549 viability	miR-21 reporter	B2AR arrestin
Cc1ccc(C(=O)NC(=S)/C=C2\N(C)c3ccccc3C2(C)C)cc1	0%	18µM*	?	-11%	0%
CCOC(=O)c1csc(NC(=O)c2ccc(OCC)cc2)n1	0%	21µM*	-23%	9%	0%
Cc1cccc(CN2CCN(CC(=O)Nc3c(C)cccc3C)S2(=O)=O)c1	1%	?	2%	16%	.
CCc1ccc(/C=C/C(=O)c2cc(Br)ccc(=O)c2O)cc1	?	7.3µM*	?	23%	0%
C=CCn1c(SCC(=O)Nc2ccccc2C)nc2sc(C)c(C)c2c1=O	-1%	?	1%	-4%	-1%
Cc1nnc(SCC(=O)N2CC(=O)Nc3ccccc32)s1	-1%	0%	5%	2%	0%
CN(C)c1nc(NCc2ccccc2)nc(SCC(=O)Nc2ccccc2)n1	0%	23µM*	-11%	-8%	-1%
CC(C)CC(NC(=O)c1ccc(Cl)cc1)C(=O)OCC(=O)c1ccc2c(c1)NC(=O)CO2 (stereo unspecified)	0%	16µM*	21µM*	?	0%
COc1ccc(NC(=O)Cc2csc(COc3cccc(C)c3)n2)cc1OC	0%	23µM*	2%	11%	.
COc1cc(NC(=S)NCCC(c2ccccc2)c2ccccc2)cc(OC)c1	2%	23µM*	?	14%	0%
CCCC[n+]1ccn(C2=C([O-])c3ccccc3C(=O)/C2=N\S(=O)(=O)c2ccccc2)c1	-2%	20µM*	?	19%	0%
O=C(COc1ccc(NC(=O)c2cccs2)cc1)c1ccc(F)cc1	3%	16µM*	-18%	-6%	-1%
COc1ccc(NC(=O)C2CCCN2S(=O)(=O)c2ccc3c(c2)CCCC(=O)N3)cc1Cl (stereo unspecified)	8%	?	-1%	-9%	.
CN1c2cc(Cl)ccc2-c2nc(SCC(=O)Nc3ccc(F)cc3F)ncc2S1(=O)=O	-1%	16µM*	-17%	3%	.
CN(Cc1ccco1)C(=O)c1cccc(S(=O)(=O)N2CCN(Cc3ccccc3)CC2)c1	-1%	.	.	.	.
Cn1c(SCC(=O)N/N=C/c2ccc([N+](=O)[O-])s2)nnc1-c1ccccc1	-1%	21µM*	?	?	?
Cc1ccc(Nc2ncnc3ccccc23)cc1	2%	?	-1%	-51%	0%
COc1ccc(OC)c(CNc2ncnc3onc(C)c23)c1	3%	-26%	3%	2%	.
O=C(N/N=C/c1ccc[nH]1)c1ccccc1OCc1ccc(F)cc1	1%	47%	1%	-6%	0%
Cc1cccc(C)c1-n1c(SCC(=O)N2CC(=O)Nc3ccccc32)nc2ccccc2c1=O	-1%[9.22 µM]	23µM*	-16%	16%	0%
O=C(CSc1ccc2c(c1)OCCO2)Nc1ccc(Br)cc1	-1%	23µM*	-5%	5%	0%
COc1ccc(Nc2nc(C#N)nc(NC3CCCC3)n2)cc1	.	?	-3%	.	.
Cc1ccc(Cl)cc1-n1nnc(-c2nc(-c3ccc4c(c3)OCO4)no2)c1C	-1%	?	14%	-35%	.
O=C(Nc1cccnc1)c1ccc(COc2ccccc2Br)cc1	0%	13µM*	-27%	3%	0%
Nc1c(C(O)(C(F)(F)F)C(F)(F)F)cc(C(O)(C(F)(F)F)C(F)(F)F)c2ccccc12	0%	15µM*	?	?	-1%
SMILES	Nrf2 ARE act	Nrf2 block	A549 viability	miR-21 reporter	B2AR arrestin
CCN(Cc1ccccc1)C(=O)c1cccc(S(=O)(=O)N2CCN(c3ccccc3)CC2)c1	0%	?	-3%	.	0%
CCn1c(SCCC(=O)Nc2ccccc2)nnc1-c1ccc(OC)cc1	-1%	-6%	-7%	-5%	0%
N/C(=N/OC(=O)c1ccccc1Cl)c1nonc1N	13µM*	?	-8%	-42%	0%
Cc1ccc(NC(=O)c2ccc(CNS(=O)(=O)c3ccc4c(c3)C(C)(C)C(=O)N4C)cc2)cc1	5%	0%	3%	-10%	.
COc1cc2c(cc1NC(=O)c1ccccc1F)CCCC2	3.2µM*	?	5%	-77%	-1%
O=C(Nc1c2c(nn1-c1ccc(Cl)cc1)CS(=O)(=O)C2)c1cccc(Cl)c1	0%	.	-16%	22%	.
C[n+]1c2n(c3ccccc31)N=C(c1ccc(Br)cc1)CS2	?	?	-14%	25%	0%
COc1cccc(CNC(=O)C2CCCN(S(=O)(=O)N(C)c3ccc(F)cc3)C2)c1OC (stereo unspecified)	0%	26µM*	-11%	?	.
COc1ccccc1OCC(=O)NNc1c2ccccc2nc2ccccc12	3%	21µM*	?	28%	0%
O=C(NCCc1nc2ccccc2n1CCCOc1ccccc1)C1CCCCC1	.	?	-7%	.	.
CC(=O)c1ccc(Nc2nc3ccccc3nc2NS(=O)(=O)c2cccs2)cc1	0%	0%	1%	2%	0%
CCc1ccc(Nc2nc3ccccc3nc2NS(=O)(=O)c2ccccc2)cc1	0%	23µM*	-17%	-21%	.
CN(C)C(=O)CSc1nc2ccc(N3C(=O)c4ccccc4C3=O)cc2s1	3%	4%	-8%	-1%	-1%
COc1cccc(-c2nc(NC3CCCC3)c3ccccc3n2)c1O	-2%	?	?	20%	0%
N#Cc1nc(NCC(F)F)c2ncn(-c3cccc(Cl)c3)c2n1	.	21µM*	?	.	.
COc1cc2c(cc1OC)C(COc1ccc3c(C)cc(=O)oc3c1)N(C(=O)c1ccccc1F)CC2 (stereo unspecified)	-1%	16%[9.27 µM]	1%	1%	.
Cn1c(NC(=O)c2ccccc2NC(=O)C(C)(C)C)nc2ccccc21	-4%	16µM*	1%	11%	0%
Oc1ccc(CNc2cccc(F)c2F)c2cccnc12	.	.	.	.	0%
Cc1ccc2c(CC(=O)Nc3ccc(S(=O)(=O)N4CCCCC4)cc3)coc2c1	5%	?	2%	-6%	.
CC1=C(C(=O)Nc2ccc(C)cc2C)C(CC(C)C)n2nc(SCc3ccccc3C)nc2N1 (stereo unspecified)	0%	11%	0%	4%	.
Cc1ccc(NC(=O)CSc2nnc(-c3cccnc3)s2)cc1	-1%	12%	-13%	-4%	0%
CC(=O)c1ccc(N2CCN(C(=O)Nc3ccc(Cl)cc3)CC2)cc1	4%	16µM*	-7%	2%	0%
Cc1nc2cccnc2n1C1CCN(S(=O)(=O)c2ccc(C(C)C)cc2)CC1	5%	.	?	0%	.
C=CCOc1ccc(NC(=O)C(=O)NCCCn2ccnc2)cc1	-1%	-27%	-1%	1%	0%
O=C(NCCc1ccccc1Cl)c1ccc(Cn2c(=O)c3cccn3c3cccnc32)cc1	0%	?	?	-15%	.
CC(O)C(NS(=O)(=O)c1ccc(Cl)cc1)C(=O)OCC(=O)c1ccc2c(c1)NC(=O)CO2 (stereo unspecified)	0%	10%	-4%	.	.

Compound activity from PubChem BioAssay.
